From PubChem BioAssay
Shown are actives, neighbours in structure and some others; about 6.8% of the full set was active somewhere.
C diff HTS – inhibitors of Clostridium difficile growth; Clostridium difficile clinical isolate growth, OD600, 24 h; active compounds read low; 0.25% of 86,000 active; growth activity, negative = inhibition, % at 16 µg/mL (by protocol); AID 1259249;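 active means mean growth activity at or below -80% and every replicate also at or below -80%; inconclusive means mean at or below -80% but some replicate above -80%; inactive means mean growth activity above -80%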;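 further: 0% = DMSO wells and -100% = levofloxacin 16 µg/mL wells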
T cruzi growth-1 – inhibitors of T. cruzi proliferation. T. cruzi beta-gal in NIH3T3, GalScreen luminescence, 90 h. inhibition, % at 8.34 µM. 5.9% of 77,000 active;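 active means mean inhibition above about 93%, with at least 55% of replicates each passing it, limit read from the data, passing the limit was not always enough; inconclusive means only one of those two conditions holds; inactive means neither condition holds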
Pf Dd2 inh – inhibitors of Plasmodium falciparum Dd2 growth. P. falciparum Dd2 growth, SYBR Green, 72 h; active compounds read low. 2.3% of 94,000 active. activity change, % at 10 µM; in the data active means activity change below about -80%; inconclusive means no clear call, values can overlap the other calls
T cruzi growth-2 – Trypanosoma cruzi proliferation inhibition; shares compounds with T cruzi growth-1; T. cruzi beta-gal in NIH3T3, GalScreen luminescence, 90 h; inhibition, % at 8.35 µM; 72% of 5,600 active;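 active means mean replicate inhibition above about 95% and at least 55% of replicates individually reaching it, limit read from the data; inconclusive means only one of the two criteria is met; inactive means neither criterion is met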
T cruzi growth-3 – blocks T. cruzi growth in NIH3T3 host cells | 21% of 5,600 active | T. cruzi beta-gal in NIH3T3, GalScreen luminescence, 90 h | inhibition, % at 2.09 µM | AID 651740 | shares compounds with T cruzi growth-1;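 active means mean inhibition above about 95%, with at least 55% of replicates also reaching it, limit read from the data; inconclusive means meets just one of the two conditions; inactive means meets neither condition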;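 further: plate controls were neutral control median for no effect and positive control median for full effect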
NIH3T3 tox – cytotoxicity in mouse NIH/3T3 fibroblasts; shares compounds with T cruzi growth-1; NIH/3T3 viability, CellTiter-Glo ATP luminescence, 90 h; cytotoxicity (signal decrease), % at 8.35 µM; 14% of 5,600 active;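 active means mean signal decrease across replicates above about 35% based on untreated-well scatter, with enough replicates individually passing, limit read from the data; inconclusive means no rule stated though some were filed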;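 further: 0% = median of neutral control wells and 100% = median of positive control wells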
3T3 cytotox 2 – kills mouse NIH/3T3 fibroblasts. shares compounds with T cruzi growth-1. NIH/3T3 viability, CellTiter-Glo ATP luminescence, 90 h. inhibition, % at 24.9 µM. 56% of 5,600 active;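 active means mean loss of cell viability signal at or above a set limit, and enough replicates individually reaching it; inconclusive means meets only the mean limit or only the replicate share; inactive means meets neither condition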;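 further: 0% = median of neutral control wells and 100% = median of positive control wells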
* marks the source's active call; other numbers are inactive results; ? = inconclusive; nt = no result given; ! = not active in a repeat.

SMILES | C diff HTS | T cruzi growth-1 | Pf Dd2 inh | T cruzi growth-2 | T cruzi growth-3 | NIH3T3 tox | 3T3 cytotox 2
CC(C)CC#Cc1ccc2c(c1)O[C@@H](CN(C)Cc1ccccc1F)[C@@H](C)CN([C@@H](C)CO)S2(=O)=O | nt | 127* | -33 | 92 | 112* | -1 | 105*
CCCC(=O)Nc1ccc2c(c1)OC[C@H](C)N(Cc1ccccc1)C[C@@H](C)[C@@H](OC)CN(C)C2=O | nt | 17 | -5 | nt | nt | nt | nt
C[C@H]1CN([C@@H](C)CO)S(=O)(=O)c2ccc(-c3ccccc3F)cc2O[C@H]1CN(C)Cc1ccncc1 | -5 | 107* | 14 | 99* | 92 | 32 | 56*
CCCC(=O)N1C[C@@H]2[C@H](c3ccccc31)[C@@H](CO)N2C(=O)CC1CC1 | -6 | 49 | 18 | nt | nt | nt | nt
C[C@H](CO)N1C[C@H](C)[C@H](CN(C)Cc2ccc(-c3ccccc3)cc2)Oc2ccc(NS(=O)(=O)c3ccc(Cl)cc3)cc2C1=O | 16 | 112* | -12 | 104* | 41 | 30 | 103*
C[C@@H]1CN([C@H](C)CO)C(=O)Cc2cc(NC(=O)Cn3cnnn3)ccc2O[C@@H]1CN(C)C(=O)Nc1cccc2ccccc12 | -8 | 10 | 2 | nt | nt | nt | nt
C[C@H]1CN([C@@H](C)CO)C(=O)c2cc(NC(=O)Nc3ccc(C(F)(F)F)cc3)ccc2O[C@@H]1CN(C)Cc1ccc(Cl)c(Cl)c1 | 1 | 84 | -33 | nt | nt | nt | nt
COc1ccc2c3c(n(C)c2c1)[C@H](CO)N(C(=O)c1ccc(F)cc1)CC31CCN(C)CC1 | -3 | nt | 18 | nt | nt | nt | nt
O=C(C[C@H]1CC[C@H]2[C@@H](COC[C@H](O)CN2Cc2ccccc2)O1)N[C@@H]1CCN(Cc2ccccc2)C1 | 1 | 98* | -50 | 99* | 47 | 2 | 9
Cc1noc(C)c1NC(=O)N(C)C[C@@H]1OCCCC[C@H](C)Oc2ccc(NC(=O)NC(C)C)cc2C(=O)N([C@@H](C)CO)C[C@@H]1C | 2 | nt | -33 | nt | nt | nt | nt
N#C[C@@H]1[C@H](c2ccc(C3=CCCC3)cc2)[C@H](CO)N1C(=O)C1CCOCC1 | -5 | 5 | 0 | nt | nt | nt | nt
COCC#Cc1ccc([C@@H]2[C@@H](CO)N3CCCCN(C(=O)COC)C[C@H]23)cc1 | -13 | 102* | 56 | 38 | -5 | 16 | -2
C[C@H](CO)N1C[C@H](C)[C@@H](CN(C)CC2CCCCC2)Oc2c(NS(=O)(=O)c3ccc(Cl)cc3)cccc2C1=O | 2 | 44 | 1 | nt | nt | nt | nt
C[C@H]1CCCCO[C@H](CN(C)C(=O)Nc2ccc(F)cc2)[C@@H](C)CN([C@@H](C)CO)C(=O)c2cc(NC(=O)Nc3ccccc3)ccc2O1 | 0 | ? | -51 | 108* | 88 | 15 | 11
Cc1ccc(S(=O)(=O)Nc2ccc3c(c2)C(=O)N([C@@H](C)CO)C[C@@H](C)[C@H](CN(C)CC2CCCCC2)OCCCC[C@H](C)O3)cc1 | 15 | 2 | -36 | nt | nt | nt | nt
CN(C)C(=O)c1cccc(-c2ccc([C@@H]3[C@@H](CO)N4CCCCN(CCC(F)(F)F)C[C@@H]34)cc2)c1 | -6 | 58 | -7 | nt | nt | nt | nt
C[C@H]1CN([C@@H](C)CO)C(=O)Cc2cc(NC(=O)Cc3cn(C)c4ccccc34)ccc2O[C@@H]1CN(C)S(=O)(=O)c1ccc(Cl)cc1 | nt | 18 | -49 | nt | nt | nt | nt
Cc1ccc(S(=O)(=O)Nc2ccc3c(c2)C(=O)N([C@H](C)CO)C[C@H](C)[C@@H](CN(C)CC2CC2)OCCCC[C@H](C)O3)cc1 | -4 | 57 | -6 | nt | nt | nt | nt
CN1c2ccc(C#Cc3cccnc3)cc2[C@H]2[C@H](CCN2S(=O)(=O)c2cccc(F)c2)[C@@H]1CO | 1 | 31 | -65 | nt | nt | nt | nt
C[C@@H]1CN([C@H](C)CO)C(=O)c2cc(NC(=O)Nc3ccc4c(c3)OCO4)ccc2O[C@H]1CN(C)Cc1ccc(Oc2ccccc2)cc1 | 0 | -77 | 15 | nt | nt | nt | nt
CCCC#Cc1ccc([C@H]2[C@H](CO)N3CCCCN(C(=O)NC4CCCC4)C[C@@H]23)cc1 | 10 | ? | -36 | 86 | ? | 48* | 105*
C[C@@H]1CCCCO[C@@H](CN(C)C)[C@H](C)CN([C@H](C)CO)C(=O)c2cc(NC(=O)c3ccncc3)ccc2O1 | -2 | 2 | nt | nt | nt | nt | nt
C[C@@H]1CN([C@@H](C)CO)C(=O)Cc2cc(NC(=O)C3CCCCC3)ccc2O[C@H]1CN(C)Cc1ccc2c(c1)OCO2 | 1 | 42 | -68 | nt | nt | nt | nt
CCS(=O)(=O)N1[C@@H](CO)[C@H](c2ccccc2)C12CN(C(=O)C1CC1)C2 | -3 | nt | -1 | nt | nt | nt | nt
C[C@@H]1CN([C@H](C)CO)C(=O)c2cccc(NC(=O)Nc3ccc(C(F)(F)F)cc3)c2O[C@@H]1CN(C)S(=O)(=O)c1ccc(Cl)cc1 | nt | 108* | -37 | 103* | 107* | 34 | 105*
SMILES | C diff HTS | T cruzi growth-1 | Pf Dd2 inh | T cruzi growth-2 | T cruzi growth-3 | NIH3T3 tox | 3T3 cytotox 2
C[C@H]1CN([C@@H](C)CO)C(=O)Cc2cc(NC(=O)Nc3ccc(F)cc3)ccc2O[C@@H]1CN(C)Cc1ccc(C(F)(F)F)cc1 | 35 | 47 | -14 | nt | nt | nt | nt
COc1ccc(NC(=O)Nc2ccc3c(c2)C(=O)N([C@@H](C)CO)C[C@@H](C)[C@H](CN(C)Cc2ccncc2)OCCCC[C@@H](C)O3)cc1 | 1 | 42 | 4 | nt | nt | nt | nt
C[C@H](CO)N1C[C@H](C)[C@@H](CN(C)C(=O)NC2CCCCC2)OCCCC[C@H](C)Oc2ccc(N(C)C)cc2C1=O | -2 | 46 | nt | nt | nt | nt | nt
C[C@H]1CCCCO[C@@H](CN(C)C(=O)Nc2ccc(C(F)(F)F)cc2)[C@@H](C)CN([C@@H](C)CO)C(=O)c2cc(NC(=O)Cc3ccccc3)ccc2O1 | 3 | ? | -63 | 107* | 111* | 11 | 24*
COc1ccccc1CN1CC[C@@H]2[C@H]1c1cc(C3=CCCCC3)ccc1N[C@@H]2CO | 61 | 7 | -21 | nt | nt | nt | nt
C[C@H]1CN([C@@H](C)CO)C(=O)c2cc(C3=CCCCC3)cnc2O[C@@H]1CN(C)Cc1ccccc1C(=O)O | -5 | 108* | -7 | 23 | 6 | 9 | -24
CO[C@@H]1CN(C)C(=O)c2cc(NC(=O)Nc3ccc(F)cc3)ccc2OC[C@@H](C)N(C(=O)c2cnccn2)C[C@H]1C | -7 | -20 | -40 | nt | nt | nt | nt
OC[C@H]1[C@@H](c2ccc(-c3ccc(F)cc3)cc2)[C@@H]2CN(Cc3cccnc3)CCCCN12 | -1 | 99* | -59 | 99* | 34 | 29 | 105*
COc1ccccc1S(=O)(=O)N[C@H]1C=C[C@H](CC(=O)NCc2cc(F)cc(F)c2)O[C@@H]1CO | nt | -11 | 3 | nt | nt | nt | nt
C[C@@H]1CN([C@H](C)CO)C(=O)Cc2cc(N(C)C)ccc2O[C@H]1CN(C)Cc1ccc(C(=O)O)cc1 | -1 | 22 | 43 | nt | nt | nt | nt
COc1ccc(C#Cc2ccc([C@@H]3[C@H](CO)N4CCCCN(S(=O)(=O)c5ccccc5)C[C@@H]34)cc2)cc1 | -7 | 102 | -67 | nt | nt | nt | nt
O=C(CC1CC1)Nc1ccc2c(c1)[C@H]1C[C@H](CC(=O)N3CCCCC3)O[C@H](CO)[C@H]1O2 | 0 | 8 | 15 | nt | nt | nt | nt
COc1ccc2c3c(n(C)c2c1)[C@H](CO)N(Cc1cc(F)ccc1F)CC31CCN(C(=O)C2CC2)CC1 | -6 | nt | ? | nt | nt | nt | nt
CO[C@H]1CN(C)C(=O)c2cc(NS(=O)(=O)c3cn(C)cn3)ccc2OC[C@@H](C)N(C)C[C@H]1C | -5 | 1 | -6 | nt | nt | nt | nt
